Experimental findings from PubChem BioAssay (EPA / NIEHS) are described below.

The nature of assay [1]: ATG_PBREM_CIS: Attagene CIS-FACTORIAL HepG2 Assay for human Phenobarbital-responsive Enhancer Module (PBREM) (AID 2282955). As to conditions: HepG2 PBREM cis-reporter, Attagene multiplexed transcription; actives raise or lower the signal. In a few lines: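 Endogenous transcription factors in human liver HepG2 cells drive a PBREM cis-element reporter, whose transcript level after 24 h treatment is quantified by RT-PCR with capillary electrophoresis; activity fitted in both directions against DMSO.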

The target in assay [2] is Paired box protein Pax-6 (Homo sapiens) (UniProt P26367). In words: ATG_Pax6_CIS: Attagene CIS-FACTORIAL HepG2 Assay for human Paired Box 6 (PAX6) (AID 2282956). The conditions noted are these: HepG2 CIS-FACTORIAL PAX6 reporter transcription, RNA readout; actives raise or lower the signal. In a few lines: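 DMSO-referenced bidirectional fits of reporter mRNA fluorescence; HepG2 with transient cis-promoter MRTUs, 24 h post-dose, RT-PCR plus capillary electrophoresis detection.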
Paired box protein Pax-6 (Homo sapiens), sequence (P26367 whole entry, looked up): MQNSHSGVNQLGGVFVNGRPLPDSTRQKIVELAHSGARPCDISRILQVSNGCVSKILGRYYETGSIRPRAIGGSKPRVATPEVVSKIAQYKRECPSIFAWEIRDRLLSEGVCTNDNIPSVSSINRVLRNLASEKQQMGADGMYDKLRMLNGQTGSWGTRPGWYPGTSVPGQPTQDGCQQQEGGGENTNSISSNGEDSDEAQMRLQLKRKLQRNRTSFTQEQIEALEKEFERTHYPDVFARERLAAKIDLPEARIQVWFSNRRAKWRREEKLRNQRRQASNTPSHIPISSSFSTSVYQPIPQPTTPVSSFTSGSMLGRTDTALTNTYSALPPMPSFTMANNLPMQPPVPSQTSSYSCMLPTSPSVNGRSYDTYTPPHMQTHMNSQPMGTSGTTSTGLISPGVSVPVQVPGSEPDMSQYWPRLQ

Assay [3] in a line: ATG_PXRE_CIS: Attagene CIS-FACTORIAL HepG2 Assay for human Pregnane X Receptor Element (PXRE) (AID 2282957). As to conditions: HepG2 Attagene CIS-FACTORIAL PXRE reporter, mRNA; actives raise or lower the signal. A digest of the protocol:
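Bidirectional activity, baselined to DMSO, derived from reporter mRNA fluorescence (RT-PCR plus capillary electrophoresis) in HepG2 cells bearing cis-promoter reporter units, 24 h exposure.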

Assay [4] is described as follows: ATG_PPRE_CIS: Attagene CIS-FACTORIAL HepG2 Assay for human Peroxisome Proliferator-activated Response Element (PPRE) (AID 2282958). The conditions noted are these: HepG2 PPRE cis-element reporter, Attagene transcription factor profiling; actives raise or lower the signal. A digest of the protocol:
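HepG2, transient MRTU transfection (cis promoter elements, endogenous TFs). 24 h dosing. RNA → oligo(dT) RT → PCR → 6-FAM primer extension → HpaI digest → CE. Bidirectional fit vs DMSO.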

Assay [5] in a line: ATG_Sox_CIS: Attagene CIS-FACTORIAL HepG2 Assay for human SRY-box transcription factor (SOX) (AID 2282960). As to conditions: HepG2 Attagene cis-factorial SOX reporter, mRNA; actives raise or lower the signal. A digest of the protocol:
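Endogenous factor activity in human liver HepG2 cells carrying transfected cis-regulated reporter units. RNA taken 24 h post-dose, reverse-transcribed, PCR-amplified and sized by capillary electrophoresis. Gain or loss of signal fitted relative to DMSO.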

Assay [6] deals with Transcription factor Sp1 (Homo sapiens) (UniProt P08047). In words: ATG_Sp1_CIS: Attagene CIS-FACTORIAL HepG2 Assay for human Specificity Protein 1 (Sp1) (AID 2282961). The conditions noted are these: HepG2 Sp1 cis-reporter transcription, actives raise or lower the signal. In a few lines: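 Transient MRTU-transfected HepG2, 24 h compound exposure. Total RNA → oligo(dT) RT → PCR of reporter → 6-FAM primer extension → HpaI digest → CE. Endpoint fitted both directions vs DMSO.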
Transcription factor Sp1 (Homo sapiens), sequence (P08047 whole entry, looked up): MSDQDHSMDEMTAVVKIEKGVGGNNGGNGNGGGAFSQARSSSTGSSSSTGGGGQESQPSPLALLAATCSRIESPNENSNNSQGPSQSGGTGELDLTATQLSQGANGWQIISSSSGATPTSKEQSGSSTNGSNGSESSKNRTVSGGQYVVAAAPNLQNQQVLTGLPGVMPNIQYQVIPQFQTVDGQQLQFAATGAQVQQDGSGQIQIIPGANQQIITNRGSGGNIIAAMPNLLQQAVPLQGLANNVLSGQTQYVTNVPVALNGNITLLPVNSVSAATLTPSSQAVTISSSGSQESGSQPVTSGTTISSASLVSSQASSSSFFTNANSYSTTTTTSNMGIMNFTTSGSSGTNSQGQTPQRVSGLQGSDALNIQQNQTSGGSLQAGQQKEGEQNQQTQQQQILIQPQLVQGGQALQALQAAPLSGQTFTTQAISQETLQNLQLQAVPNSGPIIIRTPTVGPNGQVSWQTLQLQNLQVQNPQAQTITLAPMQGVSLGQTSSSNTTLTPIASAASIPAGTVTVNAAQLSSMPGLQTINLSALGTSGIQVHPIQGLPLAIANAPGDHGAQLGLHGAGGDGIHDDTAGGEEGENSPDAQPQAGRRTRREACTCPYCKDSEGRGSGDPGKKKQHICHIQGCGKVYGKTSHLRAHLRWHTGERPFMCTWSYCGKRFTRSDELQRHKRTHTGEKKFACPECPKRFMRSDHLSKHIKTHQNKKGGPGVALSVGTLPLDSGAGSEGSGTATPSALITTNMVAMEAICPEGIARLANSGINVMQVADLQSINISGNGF

The nature of assay [7]: ATG_SREBP_CIS: Attagene CIS-FACTORIAL HepG2 Assay for human Sterol Regulatory Element Binding (SREBP) (AID 2282962). The conditions noted are these: HepG2 Attagene cis-factorial SREBP reporter, mRNA; actives raise or lower the signal. A digest of the protocol: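 In this cis-format assay, HepG2 liver cells express reporters controlled by promoter elements responsive to native transcription factors. Exposure lasts 24 h; reporter mRNA fluorescence from capillary electrophoresis gives the signal, fitted bidirectionally against DMSO.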

Assay [8] addresses Signal transducer and activator of transcription 3 (Homo sapiens) (UniProt P40763). In words: ATG_STAT3_CIS: Attagene CIS-FACTORIAL HepG2 Assay for human Signal Transducer and Activator of Transcription 3 (STAT3) (AID 2282963). As to conditions: HepG2, Attagene cis-factorial STAT3 reporter transcription; actives raise or lower the signal. A digest of the protocol: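 Readout is reporter transcript quantified by RT-PCR and capillary electrophoresis, with 6-FAM primer extension and HpaI digestion. Total RNA is taken 24 h after dosing transiently transfected HepG2 carrying cis-regulated reporter units. Bidirectional fit against DMSO.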

A short description of assay [9]: ATG_TA_CIS: Attagene CIS-FACTORIAL HepG2 Assay for human TA Basal Promoter (AID 2282964). The conditions noted are these: HepG2 Attagene CIS-factorial TA basal promoter reporter; actives raise or lower the signal. A digest of the protocol:
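Steps: transfect HepG2 with MRTUs; dose 24 h; isolate RNA, DNase-treat, reverse-transcribe; PCR and FAM-label reporter cDNA; digest with HpaI 2h at 37 C; run capillary electrophoresis. Activity fitted both directions against DMSO.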

Calls of active or inactive are those of the source. Rule for the calls: active = hit-call score of the fitted dose curve at least 0.9, where 1 is the maximum; inactive = score below 0.9.

Signal transducer and activator of transcription 3 (Homo sapiens), sequence (P40763 whole entry, looked up): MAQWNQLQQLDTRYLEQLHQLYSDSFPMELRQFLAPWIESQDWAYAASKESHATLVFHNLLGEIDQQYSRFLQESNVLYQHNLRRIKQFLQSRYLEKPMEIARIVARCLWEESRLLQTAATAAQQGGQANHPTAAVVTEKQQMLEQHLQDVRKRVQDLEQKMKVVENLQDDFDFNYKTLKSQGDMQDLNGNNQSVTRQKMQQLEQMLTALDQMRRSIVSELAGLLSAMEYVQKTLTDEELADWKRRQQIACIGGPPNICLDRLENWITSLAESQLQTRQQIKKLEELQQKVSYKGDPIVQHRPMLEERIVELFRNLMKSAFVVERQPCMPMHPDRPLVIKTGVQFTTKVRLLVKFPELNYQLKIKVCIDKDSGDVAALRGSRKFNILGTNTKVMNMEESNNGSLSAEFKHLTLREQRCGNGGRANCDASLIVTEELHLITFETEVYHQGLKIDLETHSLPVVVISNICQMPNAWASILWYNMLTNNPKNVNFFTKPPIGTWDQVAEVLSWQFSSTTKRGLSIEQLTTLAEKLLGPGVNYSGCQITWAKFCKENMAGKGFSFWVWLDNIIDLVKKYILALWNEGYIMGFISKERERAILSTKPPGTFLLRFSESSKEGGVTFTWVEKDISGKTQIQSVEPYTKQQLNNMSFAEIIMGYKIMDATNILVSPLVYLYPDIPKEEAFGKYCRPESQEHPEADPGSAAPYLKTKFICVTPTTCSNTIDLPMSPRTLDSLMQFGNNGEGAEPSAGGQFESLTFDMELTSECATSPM

As for `O=S(=O)(OCC(F)F)C(F)(F)F`, the outcome in [1], in assay [2], in assay [3], in assay [4], in assay [5] and in [6] was inactive. The result in [7], in assay [8] and in assay [9] was inactive.

In the case of `C=C(C)C(=O)OCCC(F)(F)C(F)(F)C(F)(F)C(F)(F)C(F)(C(F)(F)F)C(F)(F)F`, the result in assay [1], in assay [2], in [3], in [4], in assay [6] and in [7] was inactive. The compound was classed as inactive in [8] and in [9].

In the case of `Nc1ccc(S(=O)(=O)Nc2nccs2)cc1`, the call in [2], in assay [3], in assay [4], in assay [5], in assay [6] and in assay [7] was inactive. The call in assay [8] and in assay [9] was inactive.

`O=C(O)C(F)(F)C(F)(F)C(F)(F)F`: the result in assay [1], in assay [2], in assay [3], in assay [4], in assay [5] and in assay [6] was inactive. Also, the compound was called inactive in assay [7], in assay [8] and in assay [9].

For orientation: AC50 means the concentration giving half of the maximal activity seen. For `CC(=O)Nc1ccc(N=Nc2cc(C)ccc2O)cc1`, the AC50 in [1] is 49.4 µM (active); in assay [3], 19.5 µM (active); in assay [4], 39.6 µM (active). Moreover, the result in assay [2], in [5], in [6], in [7], in [8] and in assay [9] was inactive.

For the compound `C=CC(F)(F)C(F)(F)C(F)(F)C(F)(F)C(F)(F)C(F)(F)C(F)(F)C(F)(F)F`, the outcome in assay [1], in assay [2], in assay [3], in [4], in assay [6] and in [7] was inactive. In addition, the compound was classed as inactive in assay [8] and in [9].

For the compound `CCC(=O)OCCc1ccccc1`, the result in assay [1], in assay [2], in assay [3], in assay [4], in assay [6] and in assay [7] was inactive. Also, the outcome in assay [8] and in assay [9] was inactive.

Consider `C=C(C)C(=O)OCC(F)(F)C(F)(F)C(F)(F)F`, for which the result in assay [1], in assay [2], in assay [3], in [4], in assay [6] and in assay [7] was inactive. Moreover, the call in assay [8] and in [9] was inactive.

With `OCC(F)(F)C(F)(F)C(F)(F)C(F)(F)C(F)(F)C(F)(F)F`, the AC50 in assay [1] is 282 µM (active); in [3], 242 µM (active); in assay [7], 234 µM (active). Also, the compound was called inactive in assay [2], in [4], in assay [6], in assay [8] and in assay [9].

For `C=CC(F)(F)C(F)(F)C(F)(F)C(F)(F)C(F)(F)C(F)(F)C(F)(F)C(F)(F)C=C`, the outcome in [1], in assay [2], in [3], in assay [4], in [5] and in [6] was inactive. The result in [7], in assay [8] and in assay [9] was inactive.

With `CCCCCC=O`, the outcome in assay [1], in [2], in assay [3], in [4], in [6] and in [7] was inactive. The compound was classed as inactive in [8] and in assay [9].

On to `CCCCCCC(C)OC(=O)CCCCC(=O)OC(C)CCCCCC` (stereo not given), for which the result in assay [1], in [2], in [4], in [6], in assay [7] and in [8] was inactive. Moreover, in [9], the call was inactive. In assay [3], the AC50 was 12.8 µM (active).
